Laboratory results as given in PubChem BioAssay (NCI).
The panel holds about 83,000 compounds, 20% with a hit somewhere; the sample as a whole holds those more often.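 Plates (96-well) were seeded with cells, treated with compound at one concentration, and incubated for 48 hours before percent growth was determined.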 A number with no mark means an inactive call. Activity calls are given as the source filed them. The calls were made as follows: active = growth percent below 10; inactive = the rest.

tested on: KM12 colon; experiment: NCI-60 one-dose screen, 48 h (100 = growth as untreated, 0 = no growth, -100 = all killed); conditions: 10 µM unless noted

Row | SMILES | growth
1 | Cc1cc(=O)oc2cc(Oc3nc(-c4ccccc4)cn4c(-c5ccccc5)cnc34)ccc12 | 75.5%
2 | Cc1ccc2c(n1)C[C@H](C(C)(C)O)CC[C@H]2C | 109%
3 | Nc1nc(N)c2c(n1)NC(c1cccc(Nc3ccnc4cc(C(F)(F)F)ccc34)c1)CC(c1ccc(Cl)cc1)=N2 (stereo not given) | 21.3%
4 | C(CCCSC1=NCCN1)CCSC1=NCCN1 | 113%
5 | O=S(=O)(Nc1ccc(Br)cc1)c1ccc(-c2cnc(C3CC3)o2)cc1 | 24.6%
6 | Nc1n[nH]c2cccc(C#Cc3cccc(C(=O)Nc4ccc(Cl)c(C(F)(F)F)c4)c3)c12 | 59.4%
7 | NC(=N\N=C/c1ccc(Cl)cc1Cl)/C(N)=N\N=C/c1ccc(Cl)cc1Cl | 84%
8 | COc1cc(C(=O)/C=C/c2c(-c3cccs3)nc3sc(C)cn23)cc(OC)c1OC | -8.4% (active)
9 | Nc1nc(=O)n([C@H]2CC=C(CO)O2)cc1F | 103%
10 | COc1ccc(Nc2nccc(Nc3ccc4[nH]ncc4c3)n2)cc1 | 10%
11 | Cc1[nH]c(C(=O)Nc2ccccc2OC2CCNC2)c(Cl)c1Cl (stereo not given) | 84.2%
12 | CCN1CCN(CCOc2ccc(CNc3ccc4nc(CCC5CCCCC5)[nH]c4c3)cc2)CC1 | 47.1%
13 | O=C1NCCS(=O)(=O)/C1=C\C=C\c1cccc(C(F)(F)F)c1 | 43.9%
14 | CCCCCCCCCCCCCC[n+]1ccc2c(C)c3c(c(C)c2c1)c1cc(O)ccc1n3CC | -67.3% (active)
15 | CCCc1cc(CCC)n2nc(N)nc2n1 | 108%
16 | O=S(=O)(c1ccc(NCSc2nc3ccccc3s2)cc1)c1ccc(NCSc2nc3ccccc3s2)cc1 | 102%
17 | COc1cc(/C=C2\CN(S(=O)(=O)c3ccc(C)cc3)C/C(=C\c3cc(CN4CCCC4)c(O)c(OC)c3)C2=O)cc(CN2CCCC2)c1O | -63.9% (active)
18 | Cc1cccc(CN(Nc2ccccc2)c2ccccc2)n1 | 110%
19 | O=C(NS(=O)(=O)c1ccccc1)n1cc(-c2ccncc2)c(-c2cc(O)cc(Cl)c2)n1 | 99.5%
20 | CCCCN(CCC#N)C(N)=O | 105%

Row | SMILES | growth
21 | CCOC(=O)/C(=C/c1ccc([N+](=O)[O-])cc1)C(=O)c1ccccc1 | 29.5%
22 | N#Cc1c(-c2ccc(F)cc2)cc(-c2cccc(Cl)c2)[nH]c1=O | 56.1%
23 | O=C(Nc1cccc(Cn2c(=O)[nH]c3ccc(Oc4ncccn4)cc3c2=O)c1)c1cccc(Cl)c1 | 55%
24 | O=C1c2c(c3c4cccnc4[nH]c3c3ccc4ccccc4c23)C(=O)N1O | 50.2%
25 | COC(=O)c1nc(-c2ccccc2)oc1S(=O)(=O)N1CCN(c2ccc(OC)cc2)CC1 | 86.2%
26 | O=C1c2ccccc2-c2c1c1ccncc1c(=O)n2CCCn1ccnc1 | 32.8%
27 | COc1cc(-c2c(-c3ccccc3)c[nH]c2C(=O)NCCCO)c(OC)c2c1OCO2 | 125%
28 | C=C(C)Cn1c(SCC(=O)c2cccs2)nc2sc3c(c2c1=O)CCCC3 | 42.9%
29 | CNC1=C([N+](=O)[O-])C(c2ccc(OC)cc2)C(C#N)=C(c2ccc[nH]2)O1 (stereo not given) | 114%
30 | Cn1cc(-c2nc(-c3c[nH]c4c(Cl)nccc34)cs2)c2ccccc21 | 95.9%
31 | N/C(=N\c1nc2ccccc2s1)NC(=O)Nc1ccccc1 | 25.4%
32 | C#Cc1ccc(NC(=O)Cc2ccc(/C=C/C(=O)c3nccn3C)cc2)cc1 | 25.6%
33 | Cc1cc2c(C(C)C)c(O)c(O)c(/C=N/O)c2c(O)c1-c1c(C)cc2c(C(C)C)c(O)c(O)c(/C=N/O)c2c1O | 26%
34 | O=C(Nc1ccc2[nH]ncc2c1)c1csc(Nc2ccccc2)n1 | 27.7%
35 | COC(=O)c1nc(-c2ccccc2)oc1S(=O)(=O)NCC(c1ccc(Cl)cc1)N1CCCCC1 (stereo not given) | 80.6%
36 | O=C(Nc1ccc(Oc2cccc(F)c2)c(Cl)c1)c1cnccn1 | 30.3%
37 | COc1ccc(Nc2nc(Nc3cc(C)[nH]n3)c3cc(OC)c(OC)cc3n2)cc1 | -74% [20 µM] (active)
38 | COC(=O)c1cc(-c2ccc(OC)c(OC)c2)[nH]c1N/N=C/c1c(Cl)cccc1Cl | 28.7%
39 | CC(C)=CCC[C@](C)(O)C1CC[C@]2(C)[C@@H]1CC[C@@H]1[C@@]3(C)CC/C(=N\OCCC#N)C(C)(C)[C@@H]3CC[C@]12C (stereo not given in full) | 84.7%
40 | N#C/C(=C\c1cccc2cnccc12)N1N=NC2C=CC=CC21 (stereo not given) | 43.5%
